This note sets out measurements from publication PMC7862700, “An all-to-all approach to the identification of sequence-specific readers for epigenetic DNA modifications on cytosine”.

Holding throughout (test): DAPPL (digital affinity profiling via proximity ligation, sequencing); 10 mM Tris-HCl pH 7.5, 50 mM NaCl, 1 mM DTT, 4% glycerol, room temperature, 30 min; GST-TFs on glutathione beads, 16-mer random dsDNA library, 0.1% formaldehyde crosslink after washing; high values mean tight binding
One assay deals with T1, FLI1 (Homo sapiens, UniProt Q01543 1-452).
T1 sequence: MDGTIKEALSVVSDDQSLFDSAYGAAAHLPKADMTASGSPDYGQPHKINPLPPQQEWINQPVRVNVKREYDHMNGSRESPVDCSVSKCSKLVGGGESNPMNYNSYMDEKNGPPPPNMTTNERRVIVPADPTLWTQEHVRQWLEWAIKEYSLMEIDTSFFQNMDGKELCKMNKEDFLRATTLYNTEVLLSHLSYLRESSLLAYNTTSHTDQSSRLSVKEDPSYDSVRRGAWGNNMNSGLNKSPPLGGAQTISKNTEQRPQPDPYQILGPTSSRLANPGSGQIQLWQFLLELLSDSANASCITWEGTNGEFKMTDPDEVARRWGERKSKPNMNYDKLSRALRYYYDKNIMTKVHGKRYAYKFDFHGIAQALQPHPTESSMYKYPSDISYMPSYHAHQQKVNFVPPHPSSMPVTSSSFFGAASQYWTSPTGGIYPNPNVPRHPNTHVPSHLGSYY
The following applies: protein: recombinant; tags: N-terminal GST; dsDNA, one strand shown. The gist of the method: (§1)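 Binding signal is each hexamer's read frequency for a factor divided by its frequency in the tag-only sample. The factors were GST-fused human transcription factors from yeast, captured on glutathione beads, DNA-barcoded and pooled with that sample. Pools were incubated with 200 nmole of a random double-stranded 16-mer DNA library in Tris/NaCl/DTT/glycerol buffer at room temperature for 30 min, then washed, crosslinked with 0.1% formaldehyde, proximity-ligated with BsaI/T4 ligase (1 h, 37 °C), PCR-amplified and sequenced on an Illumina NextSeq500.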

The next assay addresses T2, ELK1 (Homo sapiens, UniProt P19419 1-428).
T2 sequence: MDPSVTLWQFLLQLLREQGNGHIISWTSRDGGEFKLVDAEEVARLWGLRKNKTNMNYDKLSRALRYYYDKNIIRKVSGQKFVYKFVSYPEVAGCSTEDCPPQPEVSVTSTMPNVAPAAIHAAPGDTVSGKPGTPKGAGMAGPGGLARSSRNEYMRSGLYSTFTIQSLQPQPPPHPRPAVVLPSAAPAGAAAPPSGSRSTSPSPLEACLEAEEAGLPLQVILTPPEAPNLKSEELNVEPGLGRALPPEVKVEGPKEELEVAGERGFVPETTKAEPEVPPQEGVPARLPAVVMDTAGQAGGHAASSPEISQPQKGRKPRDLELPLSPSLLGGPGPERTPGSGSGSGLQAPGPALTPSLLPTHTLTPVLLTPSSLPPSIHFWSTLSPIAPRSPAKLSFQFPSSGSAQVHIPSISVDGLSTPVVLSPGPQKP
The following applies: protein: recombinant; tags: N-terminal GST; dsDNA, one strand shown. A digest of the protocol:
as §1

The target of a further assay is T3, GABPA (Homo sapiens, UniProt Q06546 1-454).
T3 sequence: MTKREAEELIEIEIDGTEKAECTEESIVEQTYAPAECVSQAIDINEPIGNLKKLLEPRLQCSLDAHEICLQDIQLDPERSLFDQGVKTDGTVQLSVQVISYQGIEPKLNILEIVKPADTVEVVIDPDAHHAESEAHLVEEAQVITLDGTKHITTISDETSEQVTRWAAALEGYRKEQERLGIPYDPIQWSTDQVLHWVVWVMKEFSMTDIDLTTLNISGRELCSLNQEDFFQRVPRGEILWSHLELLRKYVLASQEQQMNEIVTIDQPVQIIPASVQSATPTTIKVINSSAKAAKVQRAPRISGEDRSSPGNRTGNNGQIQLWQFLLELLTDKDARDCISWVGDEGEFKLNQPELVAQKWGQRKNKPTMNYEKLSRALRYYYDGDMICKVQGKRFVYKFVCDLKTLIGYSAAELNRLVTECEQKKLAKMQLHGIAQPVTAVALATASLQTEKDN
The following applies: protein: recombinant; tags: N-terminal GST; dsDNA, one strand shown. A digest of the protocol: as §1

The target of another assay is T4, ERG (Homo sapiens, UniProt P11308 1-479).
T4 sequence: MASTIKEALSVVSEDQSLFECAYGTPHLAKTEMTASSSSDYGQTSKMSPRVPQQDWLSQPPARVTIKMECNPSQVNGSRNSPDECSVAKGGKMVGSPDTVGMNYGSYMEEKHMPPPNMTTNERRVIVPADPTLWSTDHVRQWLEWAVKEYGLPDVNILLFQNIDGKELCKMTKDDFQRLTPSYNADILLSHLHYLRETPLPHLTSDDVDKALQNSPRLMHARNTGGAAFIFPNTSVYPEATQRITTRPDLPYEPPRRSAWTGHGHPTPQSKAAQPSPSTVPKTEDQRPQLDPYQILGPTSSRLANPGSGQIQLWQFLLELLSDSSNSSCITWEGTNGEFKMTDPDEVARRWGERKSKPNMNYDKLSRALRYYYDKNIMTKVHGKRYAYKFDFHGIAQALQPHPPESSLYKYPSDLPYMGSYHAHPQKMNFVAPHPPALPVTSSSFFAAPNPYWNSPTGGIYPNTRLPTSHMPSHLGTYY
The following applies: protein: recombinant; tags: N-terminal GST; dsDNA, one strand shown. A digest of the protocol: as §1

A further assay deals with ELF1 (Homo sapiens, UniProt P32519 1-619). Conditions: protein: recombinant; tags: N-terminal GST; dsDNA, one strand shown. A digest of the protocol:
as §1

A further assay addresses T5, EHF (Homo sapiens, UniProt Q9NZC4 1-300).
T5 sequence: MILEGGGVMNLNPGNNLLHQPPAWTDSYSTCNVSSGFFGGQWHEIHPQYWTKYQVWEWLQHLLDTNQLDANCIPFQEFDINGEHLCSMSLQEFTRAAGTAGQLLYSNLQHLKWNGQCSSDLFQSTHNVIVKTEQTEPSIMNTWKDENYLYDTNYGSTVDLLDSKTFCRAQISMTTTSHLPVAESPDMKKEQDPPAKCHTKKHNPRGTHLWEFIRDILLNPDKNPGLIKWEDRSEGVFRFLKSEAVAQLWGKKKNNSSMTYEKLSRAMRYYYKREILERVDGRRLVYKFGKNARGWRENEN
The following applies: protein: recombinant; tags: N-terminal GST; dsDNA, one strand shown. A digest of the protocol:
as §1

Another assay addresses SPI1 (Homo sapiens, UniProt P17947 1-270). The following applies: protein: recombinant; tags: N-terminal GST; dsDNA, one strand shown. A digest of the protocol: as §1
The target of a further assay is SPIB (Homo sapiens, UniProt Q01892 1-262). The following applies: protein: recombinant; tags: N-terminal GST; dsDNA, one strand shown. A digest of the protocol:
as §1

For the next assay, the target named is T6, ELK3 (Homo sapiens, UniProt P41970 1-407).
T6 sequence: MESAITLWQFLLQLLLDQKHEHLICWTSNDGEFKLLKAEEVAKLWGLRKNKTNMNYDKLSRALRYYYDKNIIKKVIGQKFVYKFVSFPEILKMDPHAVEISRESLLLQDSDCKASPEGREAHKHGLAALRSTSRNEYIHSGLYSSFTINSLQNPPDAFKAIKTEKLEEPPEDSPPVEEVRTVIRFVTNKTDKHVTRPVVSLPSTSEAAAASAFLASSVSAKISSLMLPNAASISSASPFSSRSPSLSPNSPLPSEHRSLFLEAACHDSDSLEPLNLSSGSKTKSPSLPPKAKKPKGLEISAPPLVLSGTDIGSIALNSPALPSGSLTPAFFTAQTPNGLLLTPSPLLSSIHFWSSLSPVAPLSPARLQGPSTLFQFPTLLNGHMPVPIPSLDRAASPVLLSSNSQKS
Conditions: protein: recombinant; tags: N-terminal GST; dsDNA, one strand shown. The gist of the method: as §1

A further assay addresses T7, FEV (Homo sapiens, UniProt Q99581 1-238).
T7 sequence: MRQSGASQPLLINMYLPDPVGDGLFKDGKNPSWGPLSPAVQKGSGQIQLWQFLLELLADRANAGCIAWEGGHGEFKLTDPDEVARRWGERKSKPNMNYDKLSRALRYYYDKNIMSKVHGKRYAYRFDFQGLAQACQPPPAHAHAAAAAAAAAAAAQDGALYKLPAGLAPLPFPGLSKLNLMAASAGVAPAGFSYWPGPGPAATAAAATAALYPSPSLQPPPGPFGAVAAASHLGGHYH
Conditions: protein: recombinant; tags: N-terminal GST; dsDNA, one strand shown. A digest of the protocol:
as §1

Another assay concerns the target ETV5 (Homo sapiens, UniProt P41161 1-510). Conditions: protein: recombinant; tags: N-terminal GST; dsDNA, one strand shown. A digest of the protocol: as §1
A further assay addresses HSF1 (Homo sapiens, UniProt Q00613 1-529). The following applies: protein: recombinant; tags: N-terminal GST; chain copies: 3; dsDNA, one strand shown. The gist of the method: as §1
The target of the next assay is T8, SPIC (Homo sapiens, UniProt Q8N5J4 1-248).
T8 sequence: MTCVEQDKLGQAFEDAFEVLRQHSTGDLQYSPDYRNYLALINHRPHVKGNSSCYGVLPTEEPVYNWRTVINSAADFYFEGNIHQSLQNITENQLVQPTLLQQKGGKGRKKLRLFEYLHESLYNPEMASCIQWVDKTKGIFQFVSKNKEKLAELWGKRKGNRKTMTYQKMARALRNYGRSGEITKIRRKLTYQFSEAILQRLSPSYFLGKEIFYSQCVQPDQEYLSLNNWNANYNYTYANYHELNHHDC
The following applies: protein: recombinant; tags: N-terminal GST; dsDNA, one strand shown. A digest of the protocol: as §1

Another assay deals with ELF4 (Homo sapiens, UniProt Q99607 1-663). The following applies: protein: recombinant; tags: N-terminal GST; dsDNA, one strand shown. A digest of the protocol:
as §1

Another assay concerns the target T9, ELK4 (Homo sapiens, UniProt P28324-2 1-405).
T9 sequence: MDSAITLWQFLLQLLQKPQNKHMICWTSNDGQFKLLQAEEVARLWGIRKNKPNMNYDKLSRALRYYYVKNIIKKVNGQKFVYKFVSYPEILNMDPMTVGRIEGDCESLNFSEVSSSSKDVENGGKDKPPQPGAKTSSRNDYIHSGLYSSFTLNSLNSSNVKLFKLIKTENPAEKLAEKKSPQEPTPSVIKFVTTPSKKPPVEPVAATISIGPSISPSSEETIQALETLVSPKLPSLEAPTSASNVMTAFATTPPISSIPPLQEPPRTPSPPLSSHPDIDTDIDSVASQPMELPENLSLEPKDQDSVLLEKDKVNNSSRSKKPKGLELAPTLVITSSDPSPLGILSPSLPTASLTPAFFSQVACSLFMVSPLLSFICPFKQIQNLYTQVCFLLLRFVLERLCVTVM
The following applies: protein: recombinant; tags: N-terminal GST; dsDNA, one strand shown. The gist of the method: as §1

Another assay concerns the target T10, ETV2 (Homo sapiens, UniProt O00321 1-342).
T10 sequence: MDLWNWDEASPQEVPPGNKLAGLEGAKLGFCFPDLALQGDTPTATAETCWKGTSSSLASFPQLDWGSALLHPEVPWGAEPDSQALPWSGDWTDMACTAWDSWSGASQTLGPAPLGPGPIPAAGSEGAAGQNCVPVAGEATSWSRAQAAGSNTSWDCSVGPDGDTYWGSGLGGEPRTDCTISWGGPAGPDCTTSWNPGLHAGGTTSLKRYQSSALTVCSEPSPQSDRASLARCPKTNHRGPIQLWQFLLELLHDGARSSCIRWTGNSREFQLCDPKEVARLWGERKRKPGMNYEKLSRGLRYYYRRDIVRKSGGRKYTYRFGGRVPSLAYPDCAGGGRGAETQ
The following applies: protein: recombinant; tags: N-terminal GST; dsDNA, one strand shown. The gist of the method:
as §1

A further assay has as its target T11, ELF3 (Homo sapiens, UniProt P78545 1-371).
T11 sequence: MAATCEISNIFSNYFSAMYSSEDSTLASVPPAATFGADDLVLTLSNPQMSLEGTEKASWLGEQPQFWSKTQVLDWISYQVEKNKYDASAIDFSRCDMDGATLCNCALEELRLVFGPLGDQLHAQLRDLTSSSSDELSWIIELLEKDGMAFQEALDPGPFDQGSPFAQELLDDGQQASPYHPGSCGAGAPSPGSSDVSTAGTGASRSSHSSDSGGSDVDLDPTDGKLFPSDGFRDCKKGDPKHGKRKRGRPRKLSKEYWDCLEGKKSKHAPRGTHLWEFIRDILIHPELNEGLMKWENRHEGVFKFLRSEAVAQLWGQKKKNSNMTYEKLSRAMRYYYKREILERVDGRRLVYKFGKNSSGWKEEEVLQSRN
Conditions: protein: recombinant; tags: N-terminal GST; dsDNA, one strand shown. A digest of the protocol:
as §1

For a further assay, the target named is CRX (Homo sapiens, UniProt O43186 1-299). Conditions: protein: recombinant; tags: N-terminal GST; dsDNA, one strand shown. The gist of the method:
as §1

A further assay has as its target ETV1 (Homo sapiens, UniProt P50549 1-477). The following applies: protein: recombinant; tags: N-terminal GST; dsDNA, one strand shown. The gist of the method:
as §1

HSF1, sequence (Q00613 whole entry): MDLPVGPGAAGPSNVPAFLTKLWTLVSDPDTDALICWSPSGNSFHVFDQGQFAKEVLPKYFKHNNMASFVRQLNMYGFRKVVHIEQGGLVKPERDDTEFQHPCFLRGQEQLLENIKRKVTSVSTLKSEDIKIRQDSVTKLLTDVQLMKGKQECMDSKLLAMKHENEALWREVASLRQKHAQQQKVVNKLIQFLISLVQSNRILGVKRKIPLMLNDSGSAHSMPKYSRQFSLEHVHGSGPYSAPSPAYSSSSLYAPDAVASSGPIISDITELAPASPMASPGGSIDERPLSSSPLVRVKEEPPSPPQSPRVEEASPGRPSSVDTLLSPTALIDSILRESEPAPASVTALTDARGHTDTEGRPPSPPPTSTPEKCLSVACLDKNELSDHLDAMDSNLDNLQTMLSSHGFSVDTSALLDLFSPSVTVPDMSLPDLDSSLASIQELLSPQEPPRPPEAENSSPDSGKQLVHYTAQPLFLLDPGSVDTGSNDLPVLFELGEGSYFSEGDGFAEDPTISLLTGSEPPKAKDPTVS
ETV5, sequence (P41161 whole entry): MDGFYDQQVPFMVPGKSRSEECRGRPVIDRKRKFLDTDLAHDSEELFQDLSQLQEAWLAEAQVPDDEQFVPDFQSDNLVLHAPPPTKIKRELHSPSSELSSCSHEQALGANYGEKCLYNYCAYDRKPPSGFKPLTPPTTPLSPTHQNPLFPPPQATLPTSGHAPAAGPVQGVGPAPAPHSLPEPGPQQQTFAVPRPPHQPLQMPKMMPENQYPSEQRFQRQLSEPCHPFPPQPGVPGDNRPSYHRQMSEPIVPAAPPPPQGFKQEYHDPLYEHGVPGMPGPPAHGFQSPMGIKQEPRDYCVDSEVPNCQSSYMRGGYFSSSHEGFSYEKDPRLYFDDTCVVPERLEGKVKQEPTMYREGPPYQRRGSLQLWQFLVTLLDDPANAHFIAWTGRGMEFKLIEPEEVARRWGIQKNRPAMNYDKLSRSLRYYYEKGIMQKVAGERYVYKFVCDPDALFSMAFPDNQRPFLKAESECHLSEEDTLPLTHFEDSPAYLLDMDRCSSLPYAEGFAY
ELF4, sequence (Q99607 whole entry): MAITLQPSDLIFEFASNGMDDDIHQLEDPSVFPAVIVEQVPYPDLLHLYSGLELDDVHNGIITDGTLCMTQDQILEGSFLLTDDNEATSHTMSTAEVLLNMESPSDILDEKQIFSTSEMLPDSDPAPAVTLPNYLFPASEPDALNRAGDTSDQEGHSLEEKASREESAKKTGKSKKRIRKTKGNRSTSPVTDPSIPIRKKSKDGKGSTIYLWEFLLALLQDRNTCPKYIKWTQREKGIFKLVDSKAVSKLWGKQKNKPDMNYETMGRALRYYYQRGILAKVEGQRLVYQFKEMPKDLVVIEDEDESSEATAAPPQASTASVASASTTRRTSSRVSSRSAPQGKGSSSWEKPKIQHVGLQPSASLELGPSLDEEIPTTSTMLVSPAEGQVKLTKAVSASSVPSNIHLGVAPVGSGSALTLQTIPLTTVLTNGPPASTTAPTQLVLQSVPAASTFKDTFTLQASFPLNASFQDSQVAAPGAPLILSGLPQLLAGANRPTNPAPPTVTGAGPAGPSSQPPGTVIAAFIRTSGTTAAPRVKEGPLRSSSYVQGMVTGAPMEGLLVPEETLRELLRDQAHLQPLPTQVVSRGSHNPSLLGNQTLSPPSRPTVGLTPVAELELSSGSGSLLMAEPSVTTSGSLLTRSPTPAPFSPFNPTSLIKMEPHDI
ELF1, sequence (P32519 whole entry): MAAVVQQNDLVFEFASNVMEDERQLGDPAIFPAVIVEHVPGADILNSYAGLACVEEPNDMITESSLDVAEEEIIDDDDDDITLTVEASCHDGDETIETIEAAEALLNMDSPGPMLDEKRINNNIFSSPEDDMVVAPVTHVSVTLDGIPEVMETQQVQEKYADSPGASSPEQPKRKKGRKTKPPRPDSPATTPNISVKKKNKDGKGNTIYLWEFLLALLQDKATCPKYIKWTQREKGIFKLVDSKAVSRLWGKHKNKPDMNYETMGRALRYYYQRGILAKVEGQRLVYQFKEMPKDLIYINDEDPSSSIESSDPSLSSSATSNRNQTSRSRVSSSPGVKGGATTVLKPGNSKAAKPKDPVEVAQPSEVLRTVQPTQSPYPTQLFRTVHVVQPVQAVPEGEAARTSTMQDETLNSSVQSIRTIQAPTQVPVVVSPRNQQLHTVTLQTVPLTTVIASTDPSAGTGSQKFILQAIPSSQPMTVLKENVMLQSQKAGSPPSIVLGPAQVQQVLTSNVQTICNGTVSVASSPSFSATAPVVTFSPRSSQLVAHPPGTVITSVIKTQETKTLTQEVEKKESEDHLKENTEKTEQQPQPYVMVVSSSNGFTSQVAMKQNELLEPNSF
ETV1, sequence (P50549 whole entry): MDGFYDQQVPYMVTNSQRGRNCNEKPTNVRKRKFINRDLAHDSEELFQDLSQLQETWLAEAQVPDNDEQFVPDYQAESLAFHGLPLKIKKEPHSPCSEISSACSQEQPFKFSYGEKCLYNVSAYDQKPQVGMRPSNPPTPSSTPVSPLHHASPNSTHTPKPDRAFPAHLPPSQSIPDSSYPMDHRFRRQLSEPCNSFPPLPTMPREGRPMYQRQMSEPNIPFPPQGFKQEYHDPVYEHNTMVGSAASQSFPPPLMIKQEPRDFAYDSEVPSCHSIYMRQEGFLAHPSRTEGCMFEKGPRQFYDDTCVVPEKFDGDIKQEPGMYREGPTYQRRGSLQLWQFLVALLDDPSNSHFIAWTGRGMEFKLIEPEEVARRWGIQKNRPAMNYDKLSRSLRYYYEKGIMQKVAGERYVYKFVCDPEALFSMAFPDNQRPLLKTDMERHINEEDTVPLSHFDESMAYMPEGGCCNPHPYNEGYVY
CRX, sequence (O43186 whole entry): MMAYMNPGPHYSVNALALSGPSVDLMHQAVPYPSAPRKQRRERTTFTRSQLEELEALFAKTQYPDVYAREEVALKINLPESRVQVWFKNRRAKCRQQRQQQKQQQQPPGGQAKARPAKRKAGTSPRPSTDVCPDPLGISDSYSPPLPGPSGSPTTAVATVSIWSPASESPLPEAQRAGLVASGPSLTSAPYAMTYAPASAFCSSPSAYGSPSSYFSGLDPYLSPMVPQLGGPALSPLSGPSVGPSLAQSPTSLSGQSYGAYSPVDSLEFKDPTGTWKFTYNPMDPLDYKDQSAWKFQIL
SPIB, sequence (Q01892 whole entry): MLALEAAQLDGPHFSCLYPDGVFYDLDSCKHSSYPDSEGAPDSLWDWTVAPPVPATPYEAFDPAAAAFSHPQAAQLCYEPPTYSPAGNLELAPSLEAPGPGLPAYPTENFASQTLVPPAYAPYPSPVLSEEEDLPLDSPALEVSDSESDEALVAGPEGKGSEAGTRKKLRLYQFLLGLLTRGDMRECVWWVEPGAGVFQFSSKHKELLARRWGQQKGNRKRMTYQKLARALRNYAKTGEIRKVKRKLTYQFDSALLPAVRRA

Consider TTAATC, for which the binding signal in the assay with FLI1 was 1.28 fold enrichment (6-mer frequency, TF over GST control); with ELK1, 1.21 fold enrichment (6-mer frequency, TF over GST control); with GABPA, 1.2 fold enrichment (6-mer frequency, TF over GST control); in the assay with ERG it was 1.17 fold enrichment (6-mer frequency, TF over GST control); with ELF1 it was 1.2 fold enrichment (6-mer frequency, TF over GST control); with EHF it was 1.22 fold enrichment (6-mer frequency, TF over GST control). For the same sequence, the binding signal was 1.21 fold enrichment (6-mer frequency, TF over GST control) with SPI1; 1.31 fold enrichment (6-mer frequency, TF over GST control) with SPIB; 1.31 fold enrichment (6-mer frequency, TF over GST control) with ELK3; 1.19 fold enrichment (6-mer frequency, TF over GST control) with FEV; 1.23 fold enrichment (6-mer frequency, TF over GST control) in the assay with ETV5; 3.29 fold enrichment (6-mer frequency, TF over GST control) with HSF1. Besides, the binding signal was 1.19 fold enrichment (6-mer frequency, TF over GST control) in the assay with SPIC; 1.26 fold enrichment (6-mer frequency, TF over GST control) in the assay with ELF4; 1.43 fold enrichment (6-mer frequency, TF over GST control) with ELK4; 1.13 fold enrichment (6-mer frequency, TF over GST control) with ETV2; 1.27 fold enrichment (6-mer frequency, TF over GST control) in the assay with ELF3; 6.11 fold enrichment (6-mer frequency, TF over GST control) with CRX. Besides, the binding signal with ETV1 was 1.33 fold enrichment (6-mer frequency, TF over GST control).
